# In PubChem BioAssay (NCI):
# This is part of a sample that, as a whole, favours compounds with a hit. Of some 79,000 tested, about 15% had one in any assay. Unmarked numbers belong to inactive results. Calls of active or inactive are those of the source. No stated cut-off is given here; in the data, active means growth inhibition above about 70%; inactive means the rest.
# Columns and labels:
# [1] = NCI Yeast Anticancer Drug Screen. Data for the rad52 strain (AID 147);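 further: 0% = growth of vehicle-treated control cultures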; details: S. cerevisiae rad52 mutant growth inhibition, stronger effect = higher value
# How it was run: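 Compounds are applied to a genetically defined yeast strain lacking normal DNA damage repair, and inhibition of growth is expressed relative to cultures given vehicle only.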
# [2] = NCI Yeast Anticancer Drug Screen. Data for the wt1 strain (AID 149);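 further: 0% = growth of vehicle-treated wt1 cultures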; details: S. cerevisiae wt1 strain (SPY 50644) growth inhibition, stronger effect = higher value
# How it was run: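 Compounds are added to wt1 yeast cultures. Growth is then measured. Inhibition is expressed relative to vehicle-treated controls.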
# [3] = NCI Yeast Anticancer Drug Screen. Data for the rad50EPP+ strain (AID 151);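 further: 0% = growth of vehicle-treated control cultures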; details: S. cerevisiae rad50 mutant strain, stronger effect = higher value
# How it was run: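 Compounds were applied to the rad50EPP+ yeast strain, which bears a defined DNA repair alteration, and growth inhibition was determined relative to vehicle-treated cultures.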
# [4] = NCI Yeast Anticancer Drug Screen. Data for the mgt1 strain (AID 153); details: S. cerevisiae mgt1 mutant growth inhibition, stronger effect = higher value
# How it was run: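 Strain: mgt1 yeast, one of a set carrying defined DNA damage repair or cell cycle control alterations. Compound-treated growth compared with vehicle.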
# [5] = NCI Yeast Anticancer Drug Screen. Data for the rad50 strain (AID 155);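 further: 0% = growth of vehicle-only cultures of the same strain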; details: S. cerevisiae rad50 strain growth inhibition, stronger effect = higher value
# How it was run: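 Inhibition values express reduced yeast growth in compound-treated cultures relative to vehicle-treated controls.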
# [6] = NCI Yeast Anticancer Drug Screen. Data for the mec2-1 strain (AID 157); details: S. cerevisiae mec2-1 strain, stronger effect = higher value
# How it was run: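 Strain: mec2-1 (DNA repair/cell cycle alteration). Compound exposure, then growth measured; inhibition expressed relative to vehicle.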
# [7] = NCI Yeast Anticancer Drug Screen. Data for the rad14 strain (AID 159);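 further: 0% = growth of vehicle-treated control cultures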; details: S. cerevisiae rad14 strain growth inhibition, stronger effect = higher value
# How it was run: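 A mutant yeast strain defective in DNA damage repair is treated with compound; inhibition of its growth is scored against untreated, vehicle-exposed cultures.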
# [8] = NCI Yeast Anticancer Drug Screen. Data for the sgs1 mgt1 strain (AID 161);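 further: 0% = growth of cultures given vehicle only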; details: S. cerevisiae sgs1 mgt1 strain, stronger effect = higher value
# How it was run: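 Genetically altered yeast, compound exposure, growth inhibition relative to vehicle.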
# [9] = NCI Yeast Anticancer Drug Screen. Data for the CLN2oe strain (AID 163);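 further: 0% = growth of vehicle-only control cultures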; details: S. cerevisiae CLN2oe strain, stronger effect = higher value
# How it was run: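 Growth of a genetically modified yeast strain is measured after compound exposure and compared with cultures given vehicle alone.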
# [10] = NCI Yeast Anticancer Drug Screen. Data for the cln2 rad14 strain (AID 165);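 further: 0% = growth equal to vehicle treated cultures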; details: S. cerevisiae cln2 rad14 strain, stronger effect = higher value
# How it was run: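 Compounds are applied to the cln2 rad14 yeast strain, and growth is then compared with that of vehicle-treated cultures to give inhibition.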
# [11] = NCI Yeast Anticancer Drug Screen. Data for the bub3 strain (AID 167); details: S. cerevisiae bub3 mutant strain, stronger effect = higher value
# How it was run: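 Steps: expose the mutant yeast strain to compound; grow alongside vehicle-treated cultures; measure growth; express inhibition against the vehicle cultures.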
# [12] = NCI Yeast Anticancer Drug Screen. Data for the wt2 strain (AID 169);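 further: 0% = growth of vehicle-treated yeast cultures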; details: S. cerevisiae wt2 strain growth inhibition, stronger effect = higher value
# How it was run: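 This strain belongs to a panel of yeast strains with defined genetic alterations in DNA damage repair or cell cycle control. Compounds are applied, and growth inhibition is measured against vehicle-treated cultures.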
# [13] = NCI Yeast Anticancer Drug Screen. Data for the mlh1 strain (AID 171);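 further: 0% = growth of vehicle-treated control cultures of the same strain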; details: S. cerevisiae mlh1 strain growth inhibition, stronger effect = higher value
# How it was run: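 Growth of the mutant yeast strain after compound exposure, expressed as inhibition relative to vehicle-only controls.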
# [14] = NCI Yeast Anticancer Drug Screen. Data for the sgs1 strain (AID 173);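 further: 0% = growth of vehicle-only control cultures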; details: S. cerevisiae sgs1 mutant, stronger effect = higher value
# How it was run: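 Growth of a yeast strain bearing a defined genetic alteration is measured after compound treatment. Inhibition is expressed relative to vehicle-only controls.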
# [15] = NCI Yeast Anticancer Drug Screen. Data for the mlh1 rad18 strain (AID 175); details: S. cerevisiae mlh1 rad18 strain growth inhibition, stronger effect = higher value
# How it was run: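 Read-out is yeast growth inhibition, calculated against vehicle-only controls. The compound was applied to a strain engineered with DNA damage repair alterations.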
# [16] = NCI Yeast Anticancer Drug Screen. Data for the rad18 strain (AID 177); details: S. cerevisiae rad18 mutant growth inhibition, stronger effect = higher value
# How it was run: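 Growth of the mutant yeast strain after compound exposure, normalised to vehicle-only cultures.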
# [17] = at 5.0 µM (retest, dose inferred, filed as 0.5)
# [18] = at 50.0 µM (retest, dose inferred, filed as 5.0)
compound,measurement,setting,value
Nc1nc(-c2cccnc2)cc(-c2cc(-c3cccnc3)nc(N)n2)n1,growth inhibition,[1]; at 1.2 µM,0%
same,growth inhibition,[1]; at 3.7 µM,0%
same,growth inhibition,[1]; at 11.0 µM,-3%
same,growth inhibition,[1]; at 33.0 µM,-2%
same,growth inhibition,[1]; at 100.0 µM,-8%
same,growth inhibition,[2]; at 1.2 µM,0%
same,growth inhibition,[2]; at 3.7 µM,-1%
same,growth inhibition,[2]; at 11.0 µM,-1%
same,growth inhibition,[2]; at 33.0 µM,-2%
same,growth inhibition,[2]; at 100.0 µM,-2%
same,growth inhibition,[3]; at 1.2 µM,-2%
same,growth inhibition,[3]; at 3.7 µM,-3%
same,growth inhibition,[3]; at 11.0 µM,-3%
same,growth inhibition,[3]; at 33.0 µM,0%
same,growth inhibition,[3]; at 100.0 µM,-2%
same,growth inhibition,[4]; at 1.2 µM,2%
same,growth inhibition,[4]; at 3.7 µM,2%
same,growth inhibition,[4]; at 11.0 µM,2%
same,growth inhibition,[4]; at 33.0 µM,-1%
same,growth inhibition,[4]; at 100.0 µM,3%
same,growth inhibition,[5]; at 1.2 µM,0%
same,growth inhibition,[5]; at 3.7 µM,5%
same,growth inhibition,[5]; [17],1%
same,growth inhibition,[5]; at 11.0 µM,2%
same,growth inhibition,[5]; at 33.0 µM,4%
same,growth inhibition,[5]; [18],5%
same,growth inhibition,[5]; at 50.0 µM,3.7%
same,growth inhibition,[5]; at 100.0 µM,8%
same,growth inhibition,[6]; at 1.2 µM,0%
same,growth inhibition,[6]; at 3.7 µM,2%
same,growth inhibition,[6]; [17],24%
same,growth inhibition,[6]; at 11.0 µM,-1%
same,growth inhibition,[6]; at 33.0 µM,0%
same,growth inhibition,[6]; [18],33%
same,growth inhibition,[6]; at 50.0 µM,1.1%
same,growth inhibition,[6]; at 100.0 µM,-6%
same,growth inhibition,[7]; at 1.2 µM,-1%
same,growth inhibition,[7]; at 3.7 µM,2%
same,growth inhibition,[7]; at 11.0 µM,-1%
same,growth inhibition,[7]; at 33.0 µM,0%
same,growth inhibition,[7]; at 100.0 µM,-1%
same,growth inhibition,[8]; [17],19%
same,growth inhibition,[8]; [18],15%
same,growth inhibition,[8]; at 50.0 µM,0.15%
same,growth inhibition,[9]; at 1.2 µM,-2%
same,growth inhibition,[9]; at 3.7 µM,2%
same,growth inhibition,[9]; at 11.0 µM,2%
same,growth inhibition,[9]; at 33.0 µM,1%
same,growth inhibition,[9]; at 100.0 µM,1%
same,growth inhibition,[10]; [17],46%
same,growth inhibition,[10]; [18],86% (active)
same,growth inhibition,[10]; at 50.0 µM,9.95%
same,growth inhibition,[11]; at 1.2 µM,0%
same,growth inhibition,[11]; at 3.7 µM,-6%
same,growth inhibition,[11]; [17],-17%
same,growth inhibition,[11]; at 11.0 µM,0%
same,growth inhibition,[11]; at 33.0 µM,-2%
same,growth inhibition,[11]; [18],-5%
same,growth inhibition,[11]; at 50.0 µM,6.3%
same,growth inhibition,[11]; at 100.0 µM,-10%
same,growth inhibition,[12]; at 1.2 µM,-1%
same,growth inhibition,[12]; at 3.7 µM,0%
same,growth inhibition,[12]; at 11.0 µM,1%
same,growth inhibition,[12]; at 33.0 µM,-1%
same,growth inhibition,[12]; at 100.0 µM,0%
same,growth inhibition,[13]; at 1.2 µM,-1%
same,growth inhibition,[13]; at 3.7 µM,-1%
same,growth inhibition,[13]; at 11.0 µM,-13%
same,growth inhibition,[13]; at 33.0 µM,-14%
same,growth inhibition,[13]; at 100.0 µM,13%
same,growth inhibition,[14]; at 1.2 µM,-2%
same,growth inhibition,[14]; at 3.7 µM,-4%
same,growth inhibition,[14]; at 11.0 µM,-4%
same,growth inhibition,[14]; at 33.0 µM,-6%
same,growth inhibition,[14]; at 100.0 µM,-7%
same,growth inhibition,[15]; [17],-15%
same,growth inhibition,[15]; [18],10%
same,growth inhibition,[15]; at 50.0 µM,28.6%
same,growth inhibition,[16]; at 1.2 µM,-2%
same,growth inhibition,[16]; at 3.7 µM,-4%
same,growth inhibition,[16]; at 11.0 µM,-9%
same,growth inhibition,[16]; at 33.0 µM,-18%
same,growth inhibition,[16]; at 100.0 µM,-28%
Cc1ccc(S(=O)(=O)NNC(=S)Nc2cccc3ccccc23)cc1,growth inhibition,[1]; at 1.2 µM,4%
same,growth inhibition,[1]; at 3.7 µM,2%
same,growth inhibition,[1]; at 11.0 µM,3%
same,growth inhibition,[1]; at 33.0 µM,7%
same,growth inhibition,[1]; at 100.0 µM,6%
same,growth inhibition,[2]; at 1.2 µM,-3%
same,growth inhibition,[2]; at 3.7 µM,-2%
same,growth inhibition,[2]; at 11.0 µM,-1%
same,growth inhibition,[2]; at 33.0 µM,1%
same,growth inhibition,[2]; at 100.0 µM,2%
same,growth inhibition,[3]; at 1.2 µM,10%
same,growth inhibition,[3]; at 3.7 µM,11%
same,growth inhibition,[3]; at 11.0 µM,20%
same,growth inhibition,[3]; at 33.0 µM,15%
same,growth inhibition,[3]; at 100.0 µM,1%
same,growth inhibition,[4]; at 1.2 µM,-1%
same,growth inhibition,[4]; at 3.7 µM,-4%
same,growth inhibition,[4]; at 11.0 µM,-1%
same,growth inhibition,[4]; at 33.0 µM,-28%
same,growth inhibition,[4]; at 100.0 µM,1%
same,growth inhibition,[5]; at 1.2 µM,0%
same,growth inhibition,[5]; at 3.7 µM,-4%
same,growth inhibition,[5]; [17],-4%
same,growth inhibition,[5]; at 11.0 µM,-10%
same,growth inhibition,[5]; at 33.0 µM,2%
same,growth inhibition,[5]; [18],16%
same,growth inhibition,[5]; at 50.0 µM,9.65%
same,growth inhibition,[5]; at 100.0 µM,2%
same,growth inhibition,[6]; at 1.2 µM,3%
same,growth inhibition,[6]; at 3.7 µM,2%
same,growth inhibition,[6]; [17],-19%
same,growth inhibition,[6]; at 11.0 µM,4%
same,growth inhibition,[6]; at 33.0 µM,5%
same,growth inhibition,[6]; [18],33%
same,growth inhibition,[6]; at 50.0 µM,-14.4%
same,growth inhibition,[6]; at 100.0 µM,4%
same,growth inhibition,[7]; at 1.2 µM,-6%
same,growth inhibition,[7]; at 3.7 µM,-4%
same,growth inhibition,[7]; at 11.0 µM,-8%
same,growth inhibition,[7]; at 33.0 µM,-4%
same,growth inhibition,[7]; at 100.0 µM,-3%
same,growth inhibition,[8]; [17],-23%
same,growth inhibition,[8]; [18],41%
same,growth inhibition,[8]; at 50.0 µM,49.6%
same,growth inhibition,[9]; at 1.2 µM,-12%
same,growth inhibition,[9]; at 3.7 µM,-14%
same,growth inhibition,[9]; at 11.0 µM,-18%
same,growth inhibition,[9]; at 33.0 µM,-12%
same,growth inhibition,[9]; at 100.0 µM,-1%
same,growth inhibition,[10]; [17],-1%
same,growth inhibition,[10]; [18],17%
same,growth inhibition,[10]; at 50.0 µM,13.4%
same,growth inhibition,[11]; at 1.2 µM,-1%
same,growth inhibition,[11]; at 3.7 µM,0%
same,growth inhibition,[11]; [17],-19%
same,growth inhibition,[11]; at 11.0 µM,10%
same,growth inhibition,[11]; at 33.0 µM,14%
same,growth inhibition,[11]; [18],96% (active)
same,growth inhibition,[11]; at 50.0 µM,66.5%
same,growth inhibition,[11]; at 100.0 µM,29%
same,growth inhibition,[12]; at 1.2 µM,-2%
same,growth inhibition,[12]; at 3.7 µM,-1%
same,growth inhibition,[12]; at 11.0 µM,2%
same,growth inhibition,[12]; at 33.0 µM,8%
same,growth inhibition,[12]; at 100.0 µM,7%
same,growth inhibition,[13]; at 1.2 µM,0%
same,growth inhibition,[13]; at 3.7 µM,-6%
same,growth inhibition,[13]; at 11.0 µM,-2%
same,growth inhibition,[13]; at 33.0 µM,0%
same,growth inhibition,[13]; at 100.0 µM,-5%
same,growth inhibition,[14]; at 1.2 µM,2%
same,growth inhibition,[14]; at 3.7 µM,4%
same,growth inhibition,[14]; at 11.0 µM,10%
same,growth inhibition,[14]; at 33.0 µM,18%
same,growth inhibition,[14]; at 100.0 µM,17%
same,growth inhibition,[15]; [17],-8%
same,growth inhibition,[15]; [18],29%
same,growth inhibition,[15]; at 50.0 µM,-1.25%
same,growth inhibition,[16]; at 1.2 µM,-1%
same,growth inhibition,[16]; at 3.7 µM,-1%
same,growth inhibition,[16]; at 11.0 µM,2%
same,growth inhibition,[16]; at 33.0 µM,-4%
same,growth inhibition,[16]; at 100.0 µM,12%
